Experimental data as given in PubChem BioAssay (EPA / NIEHS).
Results filed as inconclusive are left out. Calls of active or inactive are those of the source. How the source made its calls: active means hit-call score of the fitted dose curve at least 0.9, where 1 is the maximum; inconclusive means response in the unintended direction; inactive means score below 0.9.

Key:
[1] = biological target: Luciferin 4-monooxygenase (Photinus pyralis) (UniProt P08659); assay: CCTE_Simmons_QuantiLum_inhib_2: CCTE's Firefly Luciferase Inhibition Assay, Simmons Lab (AID 2283767);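 on AC50: potency for inhibitors that lower luciferase luminescence relative to DMSO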
Outline: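 Luminescence loss relative to DMSO vehicle defines inhibition; detection reagent containing 150 uM D-luciferin and 147 uM dATP (final, pH 7.8) is injected immediately before each read. Enzyme is preincubated with an 8-point titration (5 nM–87.5 uM final) for 30 min at 37C.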

[2] = ACEA_AR_agonist_AUC_viability: ACEA Biosciences xCELLigence Real-Time Cell Analysis on Androgen Receptor Agonism for Viability (AID 2283775);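 on AC50: viability read 80 hours after compound addition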
Outline: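 Real-time impedance tracking of 22Rv1 growth, readings every 5 min for 5 h then hourly; area-under-curve viability endpoint at 80 hours, relative to DMSO. Compounds at eight concentrations, 1:4 steps, top 100 uM, n = 2.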

[3] = ACEA_AR_antagonist_AUC_viability: ACEA Biosciences xCELLigence Real-Time Cell Analysis on Androgen Receptor Antagonism for Viability (AID 2283776);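 further: 22Rv1 human prostate cancer cells growing on impedance electrode plates; hits lower the growth signal relative to DMSO meaning cytotoxicity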
Outline: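 Viability endpoint from label-free cell-index monitoring: 22Rv1 cultures treated with an eight-point 1:4 dilution series starting at 100 uM final, AUC at 80 h fitted against DMSO.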

[4] = ACEA_ER_AUC_viability: ACEA Biosciences xCELLigence Real-Time Cell Analysis on Estrogen Receptor Agonism for Viability (AID 2283782);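 further: continuous compound exposure with impedance area under curve over 80 h; hit means loss of impedance signal meaning reduced cell growth or viability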
Outline: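 T-47D human breast cells in phenol red-free RPMI1640 with 10% charcoal-stripped FBS were dosed with an 8-point 1:4 dilution series from 100 uM top final concentration, in duplicate. Impedance-based growth was followed for 80 h; AUC analysed versus DMSO.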

[5] = biological target: AR (gene 367) (UniProt P10275); assay: ACEA_AR_agonist_80hr: ACEA Biosciences xCELLigence Real-Time Cell Analysis on Androgen Receptor Agonism for Proliferation (AID 2283783);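 further: hits increase impedance growth signal above DMSO baseline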
Outline: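 22Rv1 human prostate cancer cells were seeded after preconditioning in assay medium and monitored overnight, then dosed in an eight-point 1:4 dilution series from 100 uM (≤0.5% DMSO). Impedance-based growth was read at 80 h, gain-of-signal versus DMSO.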

[6] = system: zebrafish Estrogen Receptor (ESR2B), gene 317733; assay: ATG_zfER2b_XSP1: Attagene TRANS-FACTORIAL Multi-Species (XSP1) HepG2 Assay for zebrafish Estrogen Receptor (ESR2B) (AID 2283773)
Outline: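 HepG2 cells transiently transfected with multiple GAL4-UAS reporter units expressing chimeric zebrafish ER2b-Gal4; 24 h chemical exposure with 3 nM 6-alpha-fluorotestosterone present. Reporter mRNA measured by RT-PCR and capillary electrophoresis; gain of signal fitted versus DMSO.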

[7] = system: frog Estrogen Receptor (ESR2), gene 100174814; assay: ATG_frER2_XSP1: Attagene TRANS-FACTORIAL Multi-Species (XSP1) HepG2 Assay for frog Estrogen Receptor (ESR2) (AID 2283774)
Outline: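 HepG2 cells transiently transfected with GAL4-UAS multiplexed reporter units expressing chimeric NR-Gal4 proteins; reporter mRNA measured 24 h after dosing by RT-PCR, FAM labeling, HpaI digestion and capillary electrophoresis. Gain-of-signal relative to DMSO; 3 nM 6-alpha-fluorotestosterone present.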

[8] = system: frog Estrogen Receptor (ESR1), gene 398734; assay: ATG_frER1_XSP1: Attagene TRANS-FACTORIAL Multi-Species (XSP1) HepG2 Assay for frog Estrogen Receptor (ESR1) (AID 2283777)
Outline: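 Read-out: fluorescent reporter mRNA via RT-PCR, HpaI digestion and capillary electrophoresis, after 24 h chemical exposure of transiently transfected human HepG2 cells expressing exogenous NR-Gal4 chimeras. DMSO served as baseline for positive-direction fitting.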

[9] = system: zebrafish Estrogen Receptor (ESR2A), gene 317734; assay: ATG_zfER2a_XSP1: Attagene TRANS-FACTORIAL Multi-Species (XSP1) HepG2 Assay for zebrafish Estrogen Receptor (ESR2A) (AID 2283778)
Outline: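 HepG2 cells transiently transfected with multiplexed GAL4-UAS reporter units and chimeric NR-GAL4 receptors; 24 h compound exposure with 3 nM 6-alpha-fluorotestosterone present. Reporter mRNA quantified by RT-PCR and capillary electrophoresis, gain-of-signal fitted relative to DMSO.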

[10] = biological target: chicken Estrogen Receptor (ESR1), ESR1 (gene 396099) (UniProt P06212); assay: ATG_chERa_XSP1: Attagene TRANS-FACTORIAL Multi-Species (XSP1) HepG2 Assay for chicken Estrogen Receptor (ESR1) (AID 2283779)
Outline: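 HepG2 cells transiently transfected with multiplexed GAL4-UAS reporter units expressing chimeric NR-Gal4 proteins; 3 nM 6-alpha-fluorotestosterone present. Reporter mRNA measured 24 h after dosing by RT-PCR, FAM labelling, HpaI digest and capillary electrophoresis; gain of signal versus DMSO.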

[11] = system: turtle Estrogen Receptor (ESR1), gene 101933533; assay: ATG_trERa_XSP1: Attagene TRANS-FACTORIAL Multi-Species (XSP1) HepG2 Assay for turtle Estrogen Receptor (ESR1) (AID 2283781)
Outline: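 HepG2 cells transiently transfected with GAL4-UAS reporter units and chimeric NR-Gal4 constructs, dosed for 24 h with 3 nM 6-alpha-fluorotestosterone present. Reporter mRNA was quantified by RT-PCR, fluorescent labelling and capillary electrophoresis, with gain of signal fitted relative to DMSO.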

[12] = ArunA_Migration_hNP: ArunA Biomedical's Oris Neuroprogenitor (hNP) Cell Migration Assay (AID 2283754)
Outline: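 Human H9-derived hNP1 neuroprogenitors on Matrigel with LIF/bFGF, plated around seeding stoppers for 16 h at 37C; stoppers removed at start of 72 h chemical exposure. Calcein-AM staining, fluorescence 494/517 nm in detection zone; loss-of-signal vs DMSO; cytochalasin D control.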

[13] = ArunA_Migration_hNC: ArunA Biomedical's Oris Neural Crest (hNC) Cell Migration Assay (AID 2283755)
Outline: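 Human H9-derived neural crest stem cells, 60,000/well on Matrigel, 16 h at 37C, then 72 h chemical exposure after seeding-stopper removal. Migration into detection zone read as calcein-AM fluorescence (ex494/em517), relative to DMSO.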

[14] = ArunA_NOG_NucleusCount: ArunA Biomedical's Neurite Outgrowth (NOG) Assay for Nucleus Count (AID 2283756)
Outline: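 Human H9-derived differentiated neurons were exposed for 48 h right after seeding. Hoechst-stained nuclei gated by size and intensity were counted by automated high-content imaging as viable neurons. Loss of signal vs DMSO.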

[15] = ArunA_NOG_BranchPointsPerNeurite: ArunA Biomedical's Neurite Outgrowth (NOG) Assay for Branch Points Per Neurite (AID 2283759)
Outline: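 Automated image analysis traced neurites (processes >10 um) from valid cell bodies after Hoechst and βIII-tubulin staining. hNN cells from H9 embryonic stem cells, 48 h exposure. Fitted bidirectionally against DMSO.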

[16] = ArunA_NOG_NeuriteLength: ArunA Biomedical's Neurite Outgrowth (NOG) Assay for Neurite Length (AID 2283757)
Outline: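 Differentiated human H9-derived neurons were exposed for 48 h from seeding, then stained with Hoechst and βIII-tubulin. Automated high-content imaging gave total neurite length per valid neuron, counting processes >10 um. Loss of signal was scored versus DMSO.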

[17] = ArunA_NOG_NeuritesPerNeuron: ArunA Biomedical's Neurite Outgrowth (NOG) Assay for Neurites Per Neuron (AID 2283758)
Outline: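 Differentiated human H9-derived neurons exposed to chemicals for 48 h from seeding, then stained with Hoechst and βIII-tubulin/DyLight 488. Automated imaging counted neurites (processes >10 um) per valid neuron; loss of signal versus DMSO scored.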

Chain of Luciferin 4-monooxygenase (Photinus pyralis) (P08659 whole entry, looked up): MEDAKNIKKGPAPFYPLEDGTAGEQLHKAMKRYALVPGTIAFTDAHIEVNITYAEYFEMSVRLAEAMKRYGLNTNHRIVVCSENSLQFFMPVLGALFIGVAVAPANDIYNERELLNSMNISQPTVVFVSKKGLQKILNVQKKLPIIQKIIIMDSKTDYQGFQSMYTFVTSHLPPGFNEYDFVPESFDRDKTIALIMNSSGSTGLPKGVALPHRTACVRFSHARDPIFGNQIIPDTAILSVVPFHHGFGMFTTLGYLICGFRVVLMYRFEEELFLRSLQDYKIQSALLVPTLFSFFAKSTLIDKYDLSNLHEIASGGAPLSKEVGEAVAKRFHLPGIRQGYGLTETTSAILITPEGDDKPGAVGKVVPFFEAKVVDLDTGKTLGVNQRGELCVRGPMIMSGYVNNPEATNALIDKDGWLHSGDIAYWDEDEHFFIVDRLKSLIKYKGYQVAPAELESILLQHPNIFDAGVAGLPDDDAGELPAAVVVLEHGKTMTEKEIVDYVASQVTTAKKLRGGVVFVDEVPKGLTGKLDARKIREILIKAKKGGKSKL
Chain of AR (gene 367) (P10275 whole entry, looked up): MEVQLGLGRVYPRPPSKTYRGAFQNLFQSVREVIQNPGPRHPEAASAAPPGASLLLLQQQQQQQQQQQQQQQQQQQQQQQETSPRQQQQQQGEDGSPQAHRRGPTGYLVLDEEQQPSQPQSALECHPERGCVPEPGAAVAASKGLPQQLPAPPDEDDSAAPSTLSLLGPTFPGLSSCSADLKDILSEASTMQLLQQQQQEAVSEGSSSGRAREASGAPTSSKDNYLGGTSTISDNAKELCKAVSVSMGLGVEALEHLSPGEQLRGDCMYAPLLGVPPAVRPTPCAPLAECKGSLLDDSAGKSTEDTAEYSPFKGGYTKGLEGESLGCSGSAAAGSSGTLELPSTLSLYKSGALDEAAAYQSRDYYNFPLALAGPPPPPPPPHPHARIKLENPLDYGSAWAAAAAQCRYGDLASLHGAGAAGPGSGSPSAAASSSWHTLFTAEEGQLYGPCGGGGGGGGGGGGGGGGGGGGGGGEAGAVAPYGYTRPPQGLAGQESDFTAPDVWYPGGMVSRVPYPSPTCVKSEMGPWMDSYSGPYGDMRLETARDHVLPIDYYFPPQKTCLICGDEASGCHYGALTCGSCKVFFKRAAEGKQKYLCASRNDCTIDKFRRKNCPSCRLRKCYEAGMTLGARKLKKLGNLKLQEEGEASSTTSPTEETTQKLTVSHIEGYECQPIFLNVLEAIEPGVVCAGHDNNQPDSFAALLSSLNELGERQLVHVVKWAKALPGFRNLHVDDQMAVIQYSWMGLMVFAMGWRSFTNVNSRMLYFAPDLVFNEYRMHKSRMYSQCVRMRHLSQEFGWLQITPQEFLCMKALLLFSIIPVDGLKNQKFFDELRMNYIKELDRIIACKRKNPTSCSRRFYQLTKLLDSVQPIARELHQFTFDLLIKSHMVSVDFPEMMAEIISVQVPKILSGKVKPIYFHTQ
Chain of chicken Estrogen Receptor (ESR1), ESR1 (gene 396099) (P06212 whole entry, looked up, the tested form may be a part): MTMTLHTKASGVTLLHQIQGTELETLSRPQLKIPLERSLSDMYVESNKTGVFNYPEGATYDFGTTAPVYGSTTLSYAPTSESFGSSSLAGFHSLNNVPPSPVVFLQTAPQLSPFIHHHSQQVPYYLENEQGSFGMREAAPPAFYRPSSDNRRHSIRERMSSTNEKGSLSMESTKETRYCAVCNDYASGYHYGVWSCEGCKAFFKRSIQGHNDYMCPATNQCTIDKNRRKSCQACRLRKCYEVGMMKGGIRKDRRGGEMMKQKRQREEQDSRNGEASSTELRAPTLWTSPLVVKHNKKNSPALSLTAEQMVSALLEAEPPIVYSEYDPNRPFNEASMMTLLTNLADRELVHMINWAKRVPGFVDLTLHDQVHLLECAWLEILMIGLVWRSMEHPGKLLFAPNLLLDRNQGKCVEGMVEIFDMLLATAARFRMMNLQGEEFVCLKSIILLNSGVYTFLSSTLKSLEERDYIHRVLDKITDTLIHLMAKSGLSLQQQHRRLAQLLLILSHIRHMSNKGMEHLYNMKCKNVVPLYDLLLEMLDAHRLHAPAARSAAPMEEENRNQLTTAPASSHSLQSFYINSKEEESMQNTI

Compound: COP(=O)(OC)SCn1c(=O)oc2cc(Cl)cnc21
- outcome [1]: inactive
- AC50 [2]: 23.7 µM (active)
- AC50 [3]: 17.2 µM (active)
- AC50 [4]: 76.2 µM (active)
- outcome [5]: inactive

Compound: CCCSP(=O)(OCC)SCCC
- outcome [1]: inactive
- outcome [2]: inactive
- AC50 [3]: 28.8 µM (active)

Compound: CCOP(=S)(OCC)Oc1ccc2c(C)c(Cl)c(=O)oc2c1
- outcome [1]: inactive
- AC50 [6]: 44.6 µM (active)
- AC50 [7]: 34.6 µM (active)
- outcome [2]: inactive
- AC50 [3]: 31 µM (active)
- outcome [8]: inactive
- outcome [9]: inactive
- outcome [10]: inactive
- outcome [11]: inactive

Compound: C[Si](Cn1cncn1)(c1ccc(F)cc1)c1ccc(F)cc1
- outcome [12]: inactive
- outcome [13]: inactive
- outcome [14]: inactive
- outcome [15]: inactive
- AC50 [2]: 60.4 µM (active)
- AC50 [3]: 50 µM (active)

Compound: C#CCC1=C(C)C(OC(=O)C2C(C=C(C)C)C2(C)C)CC1=O (centres undefined)
- outcome [1]: inactive
- AC50 [6]: 25.3 µM (active)
- AC50 [7]: 23.4 µM (active)
- AC50 [2]: 67.2 µM (active)
- AC50 [3]: 49.8 µM (active)

Compound: CC1=NNC(=O)N(/N=C/c2cccnc2)C1
- outcome [12]: inactive
- outcome [13]: inactive
- AC50 [14]: 59.4 µM (active)
- AC50 [16]: 73.8 µM (active)
- AC50 [17]: 65 µM (active)
- AC50 [15]: 66.2 µM (active)
- outcome [2]: inactive
- outcome [3]: inactive

Compound: N#CSCSC#N
- AC50 [1]: 53.8 µM (active)
- AC50 [2]: 7.42 µM (active)
- AC50 [3]: 7.39 µM (active)

Compound: O=C(O)c1cc(Oc2ccc(C(F)(F)F)cc2Cl)ccc1[N+](=O)[O-]
- AC50 [2]: 50 µM (active)
- outcome [3]: inactive

Compound: COP(=O)(NC(C)=O)SC (centres undefined)
- AC50 [1]: 37.5 µM (active)
- outcome [2]: inactive
- outcome [3]: inactive

Compound: CCOC(=O)CC(SP(=O)(OC)OC)C(=O)OCC (centres undefined)
- outcome [1]: inactive
- outcome [2]: inactive
- outcome [3]: inactive

Compound: CC(C)[C@H](C(=O)O[C@H](C#N)c1cccc(Oc2ccccc2)c1)c1ccc(Cl)cc1
- AC50 [2]: 17.2 µM (active)

Compound: CCOC(=O)COc1cc(-c2nn(C)c(OC(F)F)c2Cl)c(F)cc1Cl
- outcome [2]: inactive
- AC50 [3]: 16.6 µM (active)

Compound: CCOP(=S)(Oc1cnc(C(C)(C)C)nc1)OC(C)C (centres undefined)
- AC50 [1]: 61.8 µM (active)
- AC50 [2]: 46.3 µM (active)
- AC50 [3]: 50 µM (active)

Compound: S=C1NCCN1
- outcome [12]: inactive
- outcome [13]: inactive
- outcome [14]: inactive
- outcome [15]: inactive
- AC50 [1]: 1.9 µM (active)
- outcome [2]: inactive
- outcome [3]: inactive

Compound: CCOP(=S)(OCC)Oc1cc(C)nc(C(C)C)n1
- outcome [1]: inactive
- outcome [2]: inactive
- outcome [3]: inactive

Compound: C=C(C)[C@H]1Cc2c(ccc3c2O[C@@H]2COc4cc(OC)c(OC)cc4[C@@H]2C3=O)O1
- outcome [1]: inactive
- AC50 [2]: 0.284 µM (active)
- AC50 [3]: 0.413 µM (active)
- outcome [5]: inactive

Compound: CCC(=NOC/C=C/Cl)C1=C(O)CC(C2CCOCC2)CC1=O (centres undefined)
- outcome [1]: inactive
- outcome [2]: inactive
